Test results from PubChem BioAssay.
Active and inactive are the calls of the source.

What follows are compounds tested on XIP peptide (Xip251-270) binding (assay: XIP fragment 251-270 binding compounds – biochemical, small-molecule microarray, fluorescence 635/667 nm, 0.1 µg/mL protein, primary screen (AID 1182)). Settings: fluorescent protein binding, 635 nm, higher = more signal, called active from +8 up or from −8 down.

Q: How did the composite z-score turn out when `COC(=O)C1=CCC(c2cccc(Cl)c2)O1` (stereo not given) was run?
A: -0.0103 (inactive)

Q: `C=CC[C@@H]1C=C[C@H](ON=C(C)CCN2CCc3nc(CC)c(CC)cc3C2)[C@@H](CO)O1` was tested. Which composite z-score did it give?
A: 0.0621 (inactive)

Q: Which composite z-score does the source give for `CC(=O)OC[C@H]1O[C@H](CCON=C[C@@H](C)[C@H](OCc2ccccc2)C(C)C)C=C[C@@H]1OC(C)=O` here?
A: 0.72 (inactive)

Q: With `CCOC(=O)[C@H](Cc1ccccc1)NC(=O)CCC1CC(OC(=O)NCc2ccc3c(c2)OCO3)CC2(CCCC(COC(=O)NCc3cccc(C(F)(F)F)c3)O2)O1` (stereo not given in full) as the compound, how does the composite z-score read?
A: 0.19 (inactive)

Q: Which composite z-score does the source give for `CCOC(=O)[C@H](CC(C)C)NC(=O)CCC1CC(OC(=O)NCc2cccc3ccccc23)CC2(CCCC(COC(=O)NCCc3ccccc3OC)O2)O1` (stereo not given in full) here?
A: 1.05 (inactive)

Q: For `CC(=O)OC[C@H]1O[C@H](CCON=C(C)CCC(=O)OC[C@H]2O[C@H](C#Cc3ccccc3)C=C[C@@H]2Oc2ccc(C)cc2)C=C[C@@H]1OC(C)=O`, which composite z-score is on record?
A: -0.365 (inactive)

Q: With `C#C[C@@H](CC)O[Si](C#Cc1ccc(Oc2ccccc2)cc1)(C(C)C)C(C)C` as the compound, how does the composite z-score read?
A: 0.0878 (inactive)

Q: How did the composite z-score turn out when `O=C1C[C@@H](O)[C@@H](O)[C@@H]2[C@@H]3C(=O)N(c4cccc(Oc5ccccc5)c4)C(=O)[C@@H]3CC[C@@H]12` was run?
A: -0.0811 (inactive)

Q: How did the composite z-score turn out when `O=C1[C@H]2[C@H]3[C@H](O)[C@H](O)CC(=NO[C@@H]4O[C@H](CO)[C@@H](O)[C@H](O)[C@H]4O)[C@H]3CC[C@H]2C(=O)N1Cc1ccccc1` was run?
A: -0.175 (inactive)

Q: How did the composite z-score turn out when `COc1cccc([C@H]2Oc3ccc(OC)cc3C(=NOC(C)CN3CCCc4nc(C)c(C)cc43)[C@@H]2O)c1` (stereo not given in full) was run?
A: 0.22 (inactive)

Q: `O=C1[C@H]2[C@H]3[C@H](O)[C@H](O)CC(=NOCc4ccccc4)[C@H]3CC[C@H]2C(=O)N1c1ccc(F)cc1F` was tested. Which composite z-score did it give?
A: -0.0939 (inactive)

Q: `O=C1[C@H]2[C@H]3[C@H](O)[C@H](O)CC(=NO[C@@H]4O[C@H](CO)[C@@H](O)[C@H](O)[C@H]4O)[C@@H]3CC[C@H]2C(=O)N1Cc1ccccc1` was tested. Which composite z-score did it give?
A: 0.0711 (inactive)

Q: With `C=C(CCCC)C(=O)CC[C@@H](OC(C)=O)c1cccc(OCCO)c1` as the compound, how does the composite z-score read?
A: -0.0399 (inactive)

Q: Which composite z-score does the source give for `O=C1[C@H]2[C@H]3[C@H](O)[C@H](O)CC(=NOC[C@@H](O)COCc4ccco4)[C@@H]3CC[C@H]2C(=O)N1c1ccc(F)cc1F` here?
A: -0.233 (inactive)

Q: How did the composite z-score turn out when `CC(=O)OC[C@H]1O[C@H](CCON=C(C)CCN2CCc3nc(-c4ccccc4)c(-c4ccccc4)cc3C2)C=C[C@@H]1OC(C)=O` was run?
A: 0.583 (inactive)

Q: `COC(=O)[C@H](C)NC(=O)CCC1CC(OC(=O)NCc2cccc3ccccc23)CC2(CCCC(COC(=O)NCCc3ccc(Cl)cc3)O2)O1` (stereo not given in full) was tested. Which composite z-score did it give?
A: -0.0057 (inactive)

Q: Which composite z-score does the source give for `C=CC[C@]1(C(=O)NCc2ccccc2)N=C(c2ccc(OCCCO)cc2)O[C@H]1c1ccccc1` here?
A: 1.55 (inactive)

Q: With `COC(=O)CC=C[C@@H](C)[C@@H](C=NO[C@@H](C)c1cc(-c2c(C)cc(C)cc2C)no1)OC` as the compound, how does the composite z-score read?
A: 0.0164 (inactive)

Q: How did the composite z-score turn out when `C=CC[C@@H]1C=C[C@H](ON=Cc2ccc(C(=O)N3[C@H](c4ccc(C)cc4)[C@@H](C)CC[C@H]3C(=O)OC)cc2)[C@@H](CO)O1` was run?
A: -0.27 (inactive)

Q: `CC(C)=CCCC(C)=CCON=C1[C@H]2CCn3c(=O)n(C)c(=O)n3[C@H]2[C@H](O)[C@@H]2O[C@H]12` was tested. Which composite z-score did it give?
A: 0.258 (inactive)

Q: `COC(=O)[C@H](C)NC(=O)CCC1CC(OC(=O)NCc2ccc3c(c2)OCO3)CC2(CCCC(COC(=O)NCCOc3ccccc3)O2)O1` (stereo not given in full) was tested. Which composite z-score did it give?
A: -0.045 (inactive)

Q: `C[C@@H](c1ccccc1)N1C(=O)[C@H]2[C@H]3[C@H](O)[C@H](O)CC(=NNC(=O)OCc4ccccc4)[C@H]3CC[C@H]2C1=O` was tested. Which composite z-score did it give?
A: -0.724 (inactive)

Q: For `CCOC(=O)NN=C1C[C@@H](O)[C@@H](O)[C@@H]2[C@@H]3C(=O)N(C[C@@H]4CCCO4)C(=O)[C@@H]3CC[C@@H]12`, which composite z-score is on record?
A: 0.0985 (inactive)

Q: How did the composite z-score turn out when `C[C@@H]1CC[C@H]2C(=O)O[C@H](COc3ccc(C(C)(C)C)cc3)CN2[C@H]1c1ccc(Br)cc1` was run?
A: -0.418 (inactive)

Q: How did the composite z-score turn out when `CC(CCN1CCc2nc(-c3ccccc3)c(-c3ccccc3)cc2C1)=NOC[C@@H](C)[C@H](OCc1ccccc1)C(C)C` was run?
A: 2.56 (inactive)

Each compound was assayed on XIP peptide (Xip251-270) (assay: compounds binding XIP fragment 251-270 – biochemical, small-molecule microarray, fluorescence 635/667 nm, 0.5 µg/mL protein, primary screen (AID 1183)). Settings: fluorescence 635 nm, higher = more signal.

Q: For `CC(C)=NOCc1cccc(-c2cc(-c3ccccc3)no2)c1`, which composite z-score is on record?
A: 0.326

Q: Which composite z-score does the source give for `O=C1[C@H]2[C@H]3[C@H](O)[C@H](O)CC(=NOC[C@@H](O)COCc4ccco4)[C@H]3CC[C@H]2C(=O)N1Cc1ccc2c(c1)OCO2` here?
A: 0.127

Q: With `O=C1C[C@@H](O)[C@@H](O)[C@@H]2[C@@H]3C(=O)N(C4CCCCC4)C(=O)[C@@H]3CC[C@H]12` as the compound, how does the composite z-score read?
A: 0.349

Q: How did the composite z-score turn out when `C[C@@H]1CCC2C(=O)N(Cc3ccccc3)C[C@@H](O)CN2[C@H]1c1ccc(Br)cc1` (stereo not given in full) was run?
A: 0.689

Q: For `CCOC(=O)CCN1C(=O)[C@H]2[C@H]3[C@H](O)[C@H](O)CC(=NOCc4ccccc4)[C@@H]3CC[C@H]2C1=O`, which composite z-score is on record?
A: 0.635

Q: Which composite z-score does the source give for `O=C1[C@H]2[C@H]3[C@H](O)[C@H](O)CC(=NOC[C@@H](O)COCc4ccco4)[C@H]3CC[C@H]2C(=O)N1C1CCCCC1` here?
A: -0.37

Q: For `COc1ccc(OC[C@H]2Cc3c(-c4ccccc4)nc4c(c3CO2)CN(CCOc2ccccc2)CC4)cc1`, which composite z-score is on record?
A: 0.71

Q: For `CCOC(=O)[C@H](Cc1ccccc1)NC(=O)CCC1CC(OC(=O)NCCc2ccc(F)cc2)CC2(CCCC(COC(=O)NCC(c3ccccc3)c3ccccc3)O2)O1` (stereo not given in full), which composite z-score is on record?
A: 0.651

Q: How did the composite z-score turn out when `C#CCCCON=C1C[C@@H](O)[C@@H](O)[C@@H]2[C@@H]3C(=O)N(CCC(=O)OCC)C(=O)[C@@H]3CC[C@@H]12` was run?
A: 0.365

Q: How did the composite z-score turn out when `CCCC[C@@H](O)C1=C(C)C[C@H]2C(=O)N(Cc3ccccc3)C(=O)[C@H]2[C@H]1CO` was run?
A: 0.576

Q: With `COC(=O)C1=CCC(c2cccc(Cl)c2)O1` (stereo not given) as the compound, how does the composite z-score read?
A: 0.45

Q: With `C=CC[C@@H]1C=C[C@H](ON=C(C)CCN2CCc3nc(CC)c(CC)cc3C2)[C@@H](CO)O1` as the compound, how does the composite z-score read?
A: -0.0738

Q: Which composite z-score does the source give for `CC(=O)OC[C@H]1O[C@H](CCON=C[C@@H](C)[C@H](OCc2ccccc2)C(C)C)C=C[C@@H]1OC(C)=O` here?
A: 0.165

Q: How did the composite z-score turn out when `CCOC(=O)[C@H](Cc1ccccc1)NC(=O)CCC1CC(OC(=O)NCc2ccc3c(c2)OCO3)CC2(CCCC(COC(=O)NCc3cccc(C(F)(F)F)c3)O2)O1` (stereo not given in full) was run?
A: 0.109

Q: `CCOC(=O)[C@H](CC(C)C)NC(=O)CCC1CC(OC(=O)NCc2cccc3ccccc23)CC2(CCCC(COC(=O)NCCc3ccccc3OC)O2)O1` (stereo not given in full) was tested. Which composite z-score did it give?
A: 0.623

Q: Which composite z-score does the source give for `CC(=O)OC[C@H]1O[C@H](CCON=C(C)CCC(=O)OC[C@H]2O[C@H](C#Cc3ccccc3)C=C[C@@H]2Oc2ccc(C)cc2)C=C[C@@H]1OC(C)=O` here?
A: 0.0804

Q: Which composite z-score does the source give for `C#C[C@@H](CC)O[Si](C#Cc1ccc(Oc2ccccc2)cc1)(C(C)C)C(C)C` here?
A: -0.102

Q: `O=C1C[C@@H](O)[C@@H](O)[C@@H]2[C@@H]3C(=O)N(c4cccc(Oc5ccccc5)c4)C(=O)[C@@H]3CC[C@@H]12` was tested. Which composite z-score did it give?
A: 0.726

Q: For `O=C1[C@H]2[C@H]3[C@H](O)[C@H](O)CC(=NO[C@@H]4O[C@H](CO)[C@@H](O)[C@H](O)[C@H]4O)[C@H]3CC[C@H]2C(=O)N1Cc1ccccc1`, which composite z-score is on record?
A: 0.588

Q: For `COc1cccc([C@H]2Oc3ccc(OC)cc3C(=NOC(C)CN3CCCc4nc(C)c(C)cc43)[C@@H]2O)c1` (stereo not given in full), which composite z-score is on record?
A: -0.452

Q: With `O=C1[C@H]2[C@H]3[C@H](O)[C@H](O)CC(=NOCc4ccccc4)[C@H]3CC[C@H]2C(=O)N1c1ccc(F)cc1F` as the compound, how does the composite z-score read?
A: 0.159

Q: Which composite z-score does the source give for `O=C1[C@H]2[C@H]3[C@H](O)[C@H](O)CC(=NO[C@@H]4O[C@H](CO)[C@@H](O)[C@H](O)[C@H]4O)[C@@H]3CC[C@H]2C(=O)N1Cc1ccccc1` here?
A: 0.216

Q: `C=C(CCCC)C(=O)CC[C@@H](OC(C)=O)c1cccc(OCCO)c1` was tested. Which composite z-score did it give?
A: 0.0194

Q: With `O=C1[C@H]2[C@H]3[C@H](O)[C@H](O)CC(=NOC[C@@H](O)COCc4ccco4)[C@@H]3CC[C@H]2C(=O)N1c1ccc(F)cc1F` as the compound, how does the composite z-score read?
A: -0.103

Q: With `CC(=O)OC[C@H]1O[C@H](CCON=C(C)CCN2CCc3nc(-c4ccccc4)c(-c4ccccc4)cc3C2)C=C[C@@H]1OC(C)=O` as the compound, how does the composite z-score read?
A: -0.0332

Q: `COC(=O)[C@H](C)NC(=O)CCC1CC(OC(=O)NCc2cccc3ccccc23)CC2(CCCC(COC(=O)NCCc3ccc(Cl)cc3)O2)O1` (stereo not given in full) was tested. Which composite z-score did it give?
A: 0.204

Q: How did the composite z-score turn out when `C=CC[C@]1(C(=O)NCc2ccccc2)N=C(c2ccc(OCCCO)cc2)O[C@H]1c1ccccc1` was run?
A: 0.776

Q: With `COC(=O)CC=C[C@@H](C)[C@@H](C=NO[C@@H](C)c1cc(-c2c(C)cc(C)cc2C)no1)OC` as the compound, how does the composite z-score read?
A: -0.293

Q: `C=CC[C@@H]1C=C[C@H](ON=Cc2ccc(C(=O)N3[C@H](c4ccc(C)cc4)[C@@H](C)CC[C@H]3C(=O)OC)cc2)[C@@H](CO)O1` was tested. Which composite z-score did it give?
A: 0.379

Q: With `CC(C)=CCCC(C)=CCON=C1[C@H]2CCn3c(=O)n(C)c(=O)n3[C@H]2[C@H](O)[C@@H]2O[C@H]12` as the compound, how does the composite z-score read?
A: 0.246

Q: `COC(=O)[C@H](C)NC(=O)CCC1CC(OC(=O)NCc2ccc3c(c2)OCO3)CC2(CCCC(COC(=O)NCCOc3ccccc3)O2)O1` (stereo not given in full) was tested. Which composite z-score did it give?
A: 0.588

Q: With `C[C@@H](c1ccccc1)N1C(=O)[C@H]2[C@H]3[C@H](O)[C@H](O)CC(=NNC(=O)OCc4ccccc4)[C@H]3CC[C@H]2C1=O` as the compound, how does the composite z-score read?
A: -0.131

Q: `CCOC(=O)NN=C1C[C@@H](O)[C@@H](O)[C@@H]2[C@@H]3C(=O)N(C[C@@H]4CCCO4)C(=O)[C@@H]3CC[C@@H]12` was tested. Which composite z-score did it give?
A: -0.0422

Q: For `C[C@@H]1CC[C@H]2C(=O)O[C@H](COc3ccc(C(C)(C)C)cc3)CN2[C@H]1c1ccc(Br)cc1`, which composite z-score is on record?
A: 0.769

Q: With `CC(CCN1CCc2nc(-c3ccccc3)c(-c3ccccc3)cc2C1)=NOC[C@@H](C)[C@H](OCc1ccccc1)C(C)C` as the compound, how does the composite z-score read?
A: -0.445
